Assay outcomes as filed in PubChem.
PAFAH1B3 FP inh: PAFAH1B3 (human) inhibition; Q15102; recombinant PAFAH1B3, FP-rhodamine probe, fluorescence polarization; inhibition, % at 3.39 µM; 340,000 tested, 0.28% active; AID 492972;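 active = inhibition above the screen-wide average of all tested compounds plus 3 SD, cut at about 25% in these data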
Target sequence (Q15102 whole entry, looked up): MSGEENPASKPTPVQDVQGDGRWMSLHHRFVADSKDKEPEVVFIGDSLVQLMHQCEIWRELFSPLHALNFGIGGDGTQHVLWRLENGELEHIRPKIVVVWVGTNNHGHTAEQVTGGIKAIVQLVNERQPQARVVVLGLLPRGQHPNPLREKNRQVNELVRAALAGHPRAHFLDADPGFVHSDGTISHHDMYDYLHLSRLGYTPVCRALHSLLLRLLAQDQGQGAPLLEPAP
CTSL1 counter: counter-screen for PFM18AAP inhibitors: inhibitors of F. hepatica cathepsin L1; inhibition, % at 5.96 µM; recombinant F. hepatica cathepsin L1, Z-Leu-Arg-MCA fluorescence; 300,000 tested, 0.49% active;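 active = inhibition above the mean of all tested compounds plus 3 SD, set per screening campaign, cut at about 17% in these data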
PAFAH2 inh: PAFAH2 (human) inhibition | Q99487 | recombinant PAFAH2, FP-rhodamine activity probe, fluorescence polarization | inhibition, % at 3.39 µM | 340,000 tested, 0.99% active | AID 492956;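 active = inhibition above the mean over all tested compounds plus 3 SD, cut at about 30% in these data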;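 also: inhibitors block probe labeling of enzyme so polarization drops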
PAFAH1B2 inh: inhibitors of human PAFAH1B2; P68402; recombinant PAFAH1B2, FP-rhodamine activity probe, fluorescence polarization; inhibition, % at 3.39 µM; 340,000 tested, 1.2% active;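 active = inhibition above the mean of all tested compounds plus 3 SD, cut at about 24% in these data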
Target sequence (P68402 whole entry, looked up): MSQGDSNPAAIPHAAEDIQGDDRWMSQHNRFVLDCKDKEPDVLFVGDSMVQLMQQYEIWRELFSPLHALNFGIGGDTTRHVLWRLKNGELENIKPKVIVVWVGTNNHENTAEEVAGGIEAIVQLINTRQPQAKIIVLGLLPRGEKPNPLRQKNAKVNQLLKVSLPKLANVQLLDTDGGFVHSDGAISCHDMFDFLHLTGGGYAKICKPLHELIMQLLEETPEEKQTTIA
PP5 inh: PP5 (human) phosphatase inhibition. P53041. purified PP5c, OMFP substrate fluorescence. 320,000 tested, 0.18% active. inhibition, % at 6.7 µM;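 active = inhibition above the campaign's mean inhibition across all tested compounds plus 3 SD, cut at about 9.5% in these data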
pPAFAH inh: inhibitors of human plasma PAF acetylhydrolase (pPAFAH). Q13093. recombinant pPAFAH, FP-rhodamine probe fluorescence polarization. inhibition, % at 3.39 µM. 330,000 tested, 1.5% active. AID 463082;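 active = inhibition above the mean inhibition across the screen plus 3 SD, cut at about 25% in these data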;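 also: inhibitors block binding of the rhodamine activity-based probe so polarization drops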
pPAFAH FP conf: confirmation of human plasma PAF acetylhydrolase (pPAFAH) inhibitors. shares compounds with pPAFAH inh. recombinant pPAFAH, FP-Rh probe fluorescence polarization. inhibition, % at 3.39 µM. 2,300 tested, 72% active. AID 463230;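 active = mean inhibition of the triplicate above the hit cutoff set for the earlier primary screen, cut at about 25% in these data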
Large screens that a line does not name were inactive (follow-up assays come after a bar, where shown). Hits are enriched below; roughly 3% of the tested compounds scored in any of these assays.

COC(C(=O)N1CCC(CCC(=O)Nc2ccccc2)CC1)c1ccccc1 (configuration not stated)	none
COC(=O)C1(Cc2ccc3c(c2)CCC3)Cc2ccc3c(c2C1=O)CCC3 (configuration not stated)	none (no result: CTSL1 counter, PP5 inh, pPAFAH inh)
N#CCCN(C(=O)COC(=O)c1ccc(S(=O)(=O)Nc2ccccc2)cc1)c1ccccc1	pPAFAH inh 35 | pPAFAH FP conf inactive
CC1=C(C(=O)OCCCBr)C(c2ccc3c(c2)OCO3)NC(=O)N1 (configuration not stated)	pPAFAH inh 43 | pPAFAH FP conf inactive
CCc1cccc(OCC2Cn3c(nc4c3c(=O)[nH]c(=O)n4C)O2)c1 (configuration not stated)	none
O=C(Oc1ccc(-c2ccccc2)cc1)N1CCOCC1	PAFAH2 inh 32, pPAFAH inh 94 | pPAFAH FP conf 98
Cc1[nH]c2ccccc2c1N=Nc1ccccc1C(=O)O	pPAFAH inh 47 | pPAFAH FP conf 31
COc1ccc(/C(O)=C2/C(=O)C(=O)N(CCN3CCNCC3)C2c2cccc([N+](=O)[O-])c2)cc1 (configuration not stated)	none
COc1ccc(-n2nc(C)c3onc(C)c3c2=O)cc1	none (no result: PAFAH1B3 FP inh, PAFAH2 inh, PAFAH1B2 inh)
O=C(O)CSCC(=O)N(Cc1ccccc1)c1nc(-c2ccccc2)c(-c2ccccc2)s1	pPAFAH inh 54 | pPAFAH FP conf 54
COc1cccc(/C=N/NC(=S)NC2CC3CCC2C3)c1OC (configuration not stated)	none
CCCC(=O)Nc1nc(C)c(-c2csc(Nc3ccccc3OC)n2)s1	none
COc1cc(/C=N/Nc2nc3ccccc3s2)cc([N+](=O)[O-])c1O	pPAFAH inh 43 | pPAFAH FP conf 47
COC(C[C@@H]1O[C@@H]1[C@@H](O)[C@H](C)OCc1ccccc1)OC	none (no result: CTSL1 counter, PP5 inh, pPAFAH inh)
COc1cccc2c1NC(C(=O)O)C1CC=CC21 (configuration not stated)	PAFAH2 inh 48, PAFAH1B2 inh 30, pPAFAH inh 57 | pPAFAH FP conf inactive
Oc1c(Cl)cc(Cl)cc1/C=C/c1ccc2cccc(O)c2n1	pPAFAH inh 51 | pPAFAH FP conf 49
c1cc2c(cc1C1CCCCC1)c1c3n2CCCNC3CCC1 (configuration not stated)	pPAFAH inh 45 | pPAFAH FP conf inactive
CC1CCc2c(sc(NC(=O)c3ccccc3C(=O)O)c2C#N)C1 (configuration not stated)	none
COC(=O)CCC(=O)OC1(C)C(=O)C=C2C=C(C3CC3)N(Cc3ccco3)C=C2C1=O (configuration not stated)	none
CCN(CCn1cccn1)C(=O)C1CCC(=O)N(CCc2cccc(F)c2)C1 (configuration not stated)	none
CCOC(=O)c1sc(N2C(=O)C(O)=C(C(=O)c3ccco3)C2c2ccc([N+](=O)[O-])cc2)nc1C (configuration not stated)	none
CC1=Nc2ccccc2/C1=C/c1sc(=N)n(-c2nccs2)c1O	pPAFAH inh 56 | pPAFAH FP conf 51
Cc1ccc(C(=O)OCC(=O)Nc2sc3c(c2C#N)CCCC3)cc1NC(=O)c1ccco1	none
CCc1ccc(NC(=O)Nc2ccc3c(c2)N(C)C(=O)CS3)cc1	pPAFAH inh 37 | pPAFAH FP conf inactive
O=C1NC(=S)/C(=C\c2ccc(-c3ccccc3Cl)o2)S1	PAFAH2 inh 41, pPAFAH inh 70 | pPAFAH FP conf 79
CCOc1ccccc1NC(=O)Cn1c(=O)sc2ccccc21	none
Clc1ccc(CNc2ccc(CNc3ncn[nH]3)cc2)c(Cl)c1	pPAFAH inh 37 | pPAFAH FP conf inactive
Cc1cc(O)c2c(c1O)C(=O)[C@]13C(=C2O)C(=O)[C@@H]2[C@@H](O)[C@H]1[C@@H]1[C@H](O)[C@H]3C(=O)C3=C(O)c4c(O)cc(C)c(O)c4C(=O)[C@]312	PAFAH1B3 FP inh 37, PAFAH2 inh 43, pPAFAH inh 54 (no result: CTSL1 counter, PP5 inh) | pPAFAH FP conf inactive
COc1ccc(CCn2c(C)cc(C(=O)CSc3nc(N)cc(=O)[nH]3)c2C)cc1	pPAFAH inh 35 | pPAFAH FP conf 31
COc1ccc(/C=N/NC(=O)c2c(Br)cnn2C)c2ccccc12	none
Cc1ccc(C(=O)CSc2nnc(-c3c[nH]c4ccccc34)o2)cc1	pPAFAH inh 48 | pPAFAH FP conf inactive
COc1ccccc1C(=O)NCC(=O)OCC(=O)Nc1ccc2[nH]c(=O)[nH]c2c1	pPAFAH inh 39 | pPAFAH FP conf inactive
CCCCCCC[C@@H](C/C=C/CCC(=O)N(C)C/C(=C/Cl)C/C(=C\C(=O)N1C[C@H](O)CC1=O)OC)OC	pPAFAH inh 41 (no result: CTSL1 counter, PP5 inh) | pPAFAH FP conf 37
Cc1cc(NS(=O)(=O)c2ccc(Nc3nc(-c4sc(N)nc4C)cs3)cc2)no1	PAFAH1B3 FP inh 55, PAFAH2 inh 79, PAFAH1B2 inh 36, pPAFAH inh 46 | pPAFAH FP conf 42
CC1(C)Oc2ccc(C(=O)NNC(=O)Nc3ccccc3)cc2NC1=O	none
O=C(Nc1nncs1)c1cc(S(=O)(=O)N2CCCCC2)ccc1Cl	none
COc1cccc(CC(=O)OCC(=O)NNC(=O)c2ccc(Br)cc2)c1	none (no result: CTSL1 counter)
O=C(Nc1ccc2nc(-c3ccco3)c(-c3ccco3)nc2c1)N1CCN(c2ccccn2)CC1	pPAFAH inh 37 | pPAFAH FP conf 28
Cc1ccc(C)c(NC(=O)COC(=O)c2ccc(S(=O)(=O)N3CCCCC3)cc2)c1	none (no result: CTSL1 counter)
Cc1ccc(NC(=O)c2cc(S(=O)(=O)N(C)C)ccc2N2CCCC2)cc1F	none
CN(C)CC/C=C1/c2ccccc2COc2ccc(CC(=O)O)cc21	pPAFAH inh 60 | pPAFAH FP conf inactive
O=C(O)c1ccc(N/N=C/c2ccc(-c3ccccc3Cl)o2)cc1	pPAFAH inh 45 | pPAFAH FP conf inactive
Cc1ccc(NC(=S)NNc2ccc(C(=O)O)cc2[N+](=O)[O-])cc1C	pPAFAH inh 35 | pPAFAH FP conf 39
CCCCn1c(N)c(N(CCOC)C(=O)C2CCN(S(=O)(=O)c3ccc(Cl)cc3)CC2)c(=O)[nH]c1=O	none
Clc1cccc(Cl)c1CSc1nnc2ccccn12	none
Cc1ccc(C(=O)n2nc(-c3ccccc3)nc2NCc2ccco2)cc1	pPAFAH inh 74 | pPAFAH FP conf inactive
CCOc1ncccc1C(=O)OCCCC(=O)c1ccc(Br)cc1	none (no result: CTSL1 counter)
C=CCOc1ccc(C(=O)c2ccccc2)c(OCC(=O)NC2(C#N)CCCC2)c1	CTSL1 counter 18, pPAFAH inh 35 | pPAFAH FP conf inactive
COc1cccc(CNC(=O)CCC2CCCN(Cc3cc(Cl)ccc3O)C2)c1 (configuration not stated)	pPAFAH inh 92 | pPAFAH FP conf 68
O=C(O)CSc1cc(C(=O)c2cc(F)ccc2O)cn2c(=O)c3c(-c4ccccc4)csc3nc12	pPAFAH inh 53 | pPAFAH FP conf 65
[O-][n+]1c2c(nc3c1-c1ccccc1C3O)CCCC2 (configuration not stated)	none (no result: PAFAH1B3 FP inh, PAFAH2 inh, PAFAH1B2 inh)
O=S1(=O)CC/C(=N\Nc2ccccc2)c2ccsc21	none
CC(C)OCCCNC(=O)C1CCN(S(=O)(=O)c2ccc3nc4c(c(C(=O)O)c3c2)CCCCC4)CC1	none
S=C(NCc1ccco1)Nc1ccc(Cl)cn1	none
COc1ccc(C(=O)N/N=C/c2cccc3cccnc23)cc1	none
O=C(O)CC1S/C(=N/N=C/c2ccc(-c3ccc(Cl)c([N+](=O)[O-])c3)o2)NC1=O (configuration not stated)	pPAFAH inh 36 | pPAFAH FP conf inactive
